Results as given in PubChem BioAssay (NCATS).
Records with an inconclusive call do not appear. Values without a mark were called inactive. Active and inactive are the calls of the source. Calls come from the whole dose curve; as a rule, active = well fitted inhibition curve with a large enough effect in the repeat runs; inconclusive = weak or mixed curves; inactive = no such curve, though single readings can be large or run the other way.
% is set by controls: 0 for no effect and ±100 for the full control effect; potency is the fitted concentration of half-maximal effect.

The molecules below were run against Cytochrome P450 2C9 (Homo sapiens) (UniProt P11712) (assay: Cytochrome P450 family 2 subfamily C member 9 (CYP2C9) small molecule antagonists: luciferase biochemical (cell-free) qHTS assay (AID 1645842; note: nearly all actives have a fitted effect of over 55% in size)). Details: P450-Glo CYP2C9 enzyme assay, luciferin luminescence; series mostly up to 57.4 µM; activity change, negative = inhibition: at the top concentration.
Chain of Cytochrome P450 2C9 (Homo sapiens) (P11712 whole entry, looked up): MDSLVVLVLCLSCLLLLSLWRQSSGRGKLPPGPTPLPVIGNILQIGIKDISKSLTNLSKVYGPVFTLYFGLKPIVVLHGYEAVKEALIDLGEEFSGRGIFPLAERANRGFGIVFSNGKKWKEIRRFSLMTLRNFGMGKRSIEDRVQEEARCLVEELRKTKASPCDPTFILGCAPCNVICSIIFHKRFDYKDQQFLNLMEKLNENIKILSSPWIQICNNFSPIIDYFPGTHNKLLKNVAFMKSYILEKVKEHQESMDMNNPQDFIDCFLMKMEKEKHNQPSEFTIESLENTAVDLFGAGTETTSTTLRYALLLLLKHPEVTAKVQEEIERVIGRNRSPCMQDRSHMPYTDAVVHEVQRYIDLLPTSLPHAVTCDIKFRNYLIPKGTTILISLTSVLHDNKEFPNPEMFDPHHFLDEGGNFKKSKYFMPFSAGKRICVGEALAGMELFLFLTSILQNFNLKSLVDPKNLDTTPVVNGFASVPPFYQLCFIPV
Experimental: National Center for Advancing Translational Sciences [NCATS] Assay Overview: Cytochrome P450 (CYP) enzymes are membrane-bound hemeproteins that play a key role in metabolism of drugs and xenobiotics. Assaying the effect of chemicals on CYP isozymes is useful to minimize the adverse drug reactions and toxicities in drug development process. Chemical compounds were tested for their effect on CYP enzyme activities by using P450-Glo (TM) screening systems (Promega Corporation, Madison, WI). These systems provide a luminescent method containing proluciferin substrates and are converted to luciferin products by CYP isozymes. The luciferin products formed are detected with a luciferin detection reagent, and the amount of light produced is proportional to CYP activity. P450-Glo (TM) CYP2C9 screening system (Catalog. No. V9790) was used to detect the compounds that interfere in CYP2C9 activity.
Assay Protocol Summary: Two ul of enzyme-substrate mix supplemented with 0.4% Bovine Serum Albumin was dispensed into medium binding white/solid 1536-well plates (Greiner Bio-One North America Inc., Monroe, NC) using a Flying Reagent Dispenser (FRD, Aurora Discovery, San Diego, CA). […] The assay plates were incubated at room temperature for 10 min. Then 2 ul of NADPH regeneration solution was added to each well of the assay plates using an FRD and incubated at 37C for 1 h. The reaction was stopped by adding 4 ul of detection reagent using an FRD and after 20 min incubation at room temperature, the luminescence signal was measured using a ViewLux plate reader (Perkin Elmer, Shelton, CT). Data were expressed as relative luminescence units.
In the case of `COC(=O)CCSCc1ccc(-c2onc(C)c2NC(=O)OC(C)c2ccccc2Cl)cc1` (stereo not given), the Potency was 1.51 µM (active).
`Cc1cc(Nc2ccc(NC(=O)c3ccc(Nc4ccnc5ccccc45)cc3)cc2)nc(N)n1` was tested, and the “activity change, negative = inhibition” value was 1.41%.
`CC(C)C(CO)Nc1nc(Nc2cc(N)cc(Cl)c2)c2ncn(C(C)C)c2n1` (stereo not given) was tested, and the Potency was 0.536 µM (active).
`C[C@H]1Oc2cc(cnc2N)-c2c(nn(C)c2C#N)CN(C)C(=O)c2ccc(F)cc21` was tested, and the Potency was 6.01 µM (active).
With `CCN(Cc1cccnc1)C(=O)CN(c1ccc(OC)nc1)S(=O)(=O)c1ccccc1C` the Potency was 19 µM (active).
For `O=C1CC2(CCCC2)[C@H](O)C(=O)N1CCCCN1CCN(c2ncccn2)CC1`, the Potency was 10.7 µM (active).
For `O=C(CC(c1ccccc1)c1ccccc1)N1CCN(C(c2ccccc2)c2ccccc2)CC1`, the Potency was 4.77 µM (active).
For `Cc1c[nH]c2nccc(Oc3c(F)cc(Nc4cc(Cl)nc(N)n4)cc3F)c12`, the Potency was 15.1 µM (active).
With `CC(=O)N1CCN(Cc2ccc([C@H](C)Nc3nccc(N4C(=O)OC[C@@H]4C(C)C)n3)cc2)CC1` the Potency was 23.9 µM (active).
For `CS(=O)(=O)N1CCC(NC(=O)c2[nH]ncc2NC(=O)c2c(Cl)cccc2Cl)CC1`, the Potency was 21.3 µM (active).
In the case of `CC(C)(C)Nc1nc(Nc2ccc(C(N)=O)cc2)cc(N)c1C#N`, the Potency was 3.38 µM (active).
In the case of `Cc1nc(Nc2n[nH]c3c2CN(C(=O)NC(CN(C)C)c2ccccc2)C3(C)C)c2sccc2n1` (stereo not given), the Potency was 13.5 µM (active).
In the case of `Cn1c2ccc(F)cc2c2c(C(=O)N3CCCC3)cn(-c3ccccc3)c(=O)c21`, the Potency was 1.51 µM (active).
In the case of `Cc1cccc(/C=N/Nc2cc(N3CCOCC3)n3nc(-c4ccncc4)cc3n2)c1`, the Potency was 1.34 µM (active).
For `Cc1c(C(=O)N2CCOc3ccc(-c4ccc(N)nc4)cc3C2)ccc(S(C)(=O)=O)c1F`, the “activity change, negative = inhibition” value was 1%.
For `O=C(NCC(O)CO)c1ccncc1Nc1ccc(I)cc1F` (stereo not given), the Potency was 16.9 µM (active).
With `CC(C)c1cccc2c(-c3ccccc3)cc(-c3ccc(-c4ccc(C(=O)O)cc4)[nH]3)nc12` the Potency was 7.56 µM (active).
In the case of `Cc1cc(C)nc(NS(=O)(=O)c2ccc(NC(=S)NC(=O)COc3ccc(Br)cc3Cl)cc2)n1`, the Potency was 10.7 µM (active).
`NC(=O)C(CCC(F)(F)F)N(Cc1ccc(-c2ncon2)cc1F)S(=O)(=O)c1ccc(Cl)cc1` (stereo not given) was tested, and the Potency was 1.51 µM (active).
`CC(C)(C)c1cc(Br)cc([C@H](CC(=O)O)NC(=O)CNC(=O)c2cc(O)cc(NC3=NCC(O)CN3)c2)c1` (stereo not given in full) was tested, and the “activity change, negative = inhibition” value was 11.5%.
With `CC(Cc1cc2c(c(C(N)=O)c1)N(CCCO)CC2)NCCOc1ccccc1OCC(F)(F)F` (stereo not given) the “activity change, negative = inhibition” value was -18.9%.
For `Cc1oc2ccccc2c1CNC(=O)NCc1cccs1`, the “activity change, negative = inhibition” value was -9.75%.
In the case of `COc1ccc(C2(O)CCC(N3CC[C@@H](NC(=O)CNC(=O)c4cccc(C(F)(F)F)c4)C3)CC2)cn1` (stereo not given in full), the “activity change, negative = inhibition” value was -25.6%.
`CCC(CC)C(=O)Nc1sc2c(c1C#N)CCC(C(C)(C)CC)C2` (stereo not given) was tested, and the Potency was 5.35 µM (active).
`COc1cc2ncnc(Nc3ccc(O)cc3)c2cc1OC` was tested, and the “activity change, negative = inhibition” value was -0.643%.
For `Cc1ccc(-c2ccc3ncc4c(c3n2)n(C2CCN(C(=O)[C@H](C)O)CC2)c(=O)n4C)cn1`, the Potency was 10.7 µM (active).
With `Cc1cc(C(N)=O)ccc1-n1c(CCC(=O)O)ccc1-c1ccc(-n2ccnc2)cc1` the Potency was 3.38 µM (active).
For `Cc1ccccc1-n1c([C@H](C)Nc2nc(N)nc3nc[nH]c23)nc2cccc(C)c2c1=O`, the Potency was 1.34 µM (active).
In the case of `N#Cc1ccc2[nH]cc(CCCCN3CCN(c4ccc5oc(C(N)=O)cc5c4)CC3)c2c1`, the Potency was 13.5 µM (active).
With `COCCN1CCN(Cc2ccc(-c3n[nH]c4c3C(=O)c3c(NC(=O)NN5CCOCC5)cccc3-4)cc2)CC1` the Potency was 2.13 µM (active).
With `CCCC1(c2ccccc2)NC(=O)N(CC(=O)N(C)Cc2c(F)cccc2Cl)C1=O` (stereo not given) the Potency was 12 µM (active).
`O=C(NCc1ccc(F)cc1)C(=O)c1c[nH]c2ccccc12` was tested, and the Potency was 1.9 µM (active).
`NC(=O)c1cccc2cn(-c3ccc(C4CCCNC4)cc3)nc12` (stereo not given) was tested, and the “activity change, negative = inhibition” value was 11%.
For `COc1ccc(CNC(=O)c2cc(-c3cncc(C)c3)ncc2-c2nccs2)nc1OC`, the Potency was 4.25 µM (active).
With `Cc1ccc(-c2ccc3c(ccc4sc5c(c43)NC[C@@H](C)NC5=O)n2)cn1` the “activity change, negative = inhibition” value was -27.1%.
`C#CCN(Cc1cc2c(=O)[nH]c(C)nc2cc1Br)c1ccc(C(=O)NCc2cccnc2)cc1` was tested, and the Potency was 3.01 µM (active).
For `CC(C)S(=O)(=O)N[C@H]1CCOC[C@@H]1c1ccc(-c2ccc(C#N)s2)cc1`, the Potency was 0.213 µM (active).
In the case of `N#Cc1ccc(-c2cnc3[nH]cc(NC(=O)c4cccnc4)c3c2)cc1`, the Potency was 2.68 µM (active).
`CC(C)(C)NC(=O)[C@@H](c1cccnc1)N(C(=O)c1ccco1)c1ccc(C(C)(C)C)cc1` was tested, and the Potency was 5.35 µM (active).
With `COc1cc(Nc2nc3c(s2)CCCC3c2ccc(F)cc2)ccc1-n1cnc(C)c1` (stereo not given) the Potency was 1.34 µM (active).
